HDAC3 inhib – inhibitors of human histone deacetylase 3; O15379; recombinant HDAC3, fluorogenic peptide/trypsin coupled, fluorescence; inhibition, % at 8.3 µM; hit rate 0.15% among 320,000; AID 2718; in the data active = inhibition above about 26%, passing the limit was not always enough
Target sequence (O15379 whole entry, looked up): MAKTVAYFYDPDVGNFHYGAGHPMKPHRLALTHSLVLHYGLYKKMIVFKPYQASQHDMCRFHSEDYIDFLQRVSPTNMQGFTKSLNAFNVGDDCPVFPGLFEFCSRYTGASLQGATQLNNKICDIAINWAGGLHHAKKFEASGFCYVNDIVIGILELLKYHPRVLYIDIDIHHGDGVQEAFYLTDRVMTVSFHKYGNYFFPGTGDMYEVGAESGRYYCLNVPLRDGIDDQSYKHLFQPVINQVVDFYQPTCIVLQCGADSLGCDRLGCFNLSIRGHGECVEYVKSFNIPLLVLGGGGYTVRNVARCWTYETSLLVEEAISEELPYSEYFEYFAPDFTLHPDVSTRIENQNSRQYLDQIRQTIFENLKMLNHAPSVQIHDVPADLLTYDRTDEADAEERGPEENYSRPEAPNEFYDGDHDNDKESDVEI
HIF act – HIF pathway transcriptional activation; hit rate 0.32% among 300,000; AID 1910; activation, % at 7.5 µM (by protocol); U2OS HRE-luciferase reporter, luminescence; normalized: DMSO 0%, desferrioxamine 100%;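 active = mean activation of at least 10% of the iron chelator positive control signal, with at least half of replicates also reaching 10%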
LANA-H2A inh – blocks KSHV LANA binding to histone H2A/H2B | Q9QR71 | cell-free LANA-H2A/H2B peptide, fluorescence polarization | inhibition, % (concentration not given with the values) | hit rate 0.6% among 320,000; in the data active = inhibition mostly above about 10%, no sharp cut-off; inactive = mostly below about 6.7%
CR mimetic SO – yeast age-related superoxide inhibition as caloric restriction mimetic; superoxide response (% of plate mean), % at 10 µM; AID 2690; S. cerevisiae aged cells, superoxide DHE fluorescence; active compounds read low; hit rate 0.18% among 330,000;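 active = superoxide response under a set limit, about three screen SD below normal, cut at about 65% in these data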;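 also: yeast aged for seven days with compound at 30 °C before DHE staining; 100% = average MFI of all compound-treated wells on the plate with controls excluded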
* marks the source's active call; other numbers are inactive results; . = not tested or not shown; + = active, no number. In the library only some 1.2% were active in any assay of this set; here they are far more common.

SMILES | HDAC3 inhib | HIF act | LANA-H2A inh | CR mimetic SO
C/C(=C\c1ccccc1)C(=O)n1nnc2ccccc21 | 28.1* | -0.3 | 1.5 | 90.2
C=CCn1c2ccccc2c2nnc(SCCN3CCOCC3)nc21 | 11.4 | 2.1 | 1.5 | 102.6
Brc1ccc(CNCCCSc2ncccn2)cc1 | 34.5* | 0.3 | -2.5 | 104.3
N#Cc1c(-c2ccc(C(F)(F)F)cc2)cc(-c2ccccc2)[nH]c1=S | -4.1 | -2.8 | -1.7 | 86.9
COc1ccc2cc(OCC(=O)NNC(=O)Nc3ccc(F)cc3)ccc2c1 | -2.8 | 0.0 | 0.2 | 102.4
CCOc1ccc(NS(=O)(=O)c2ccc3[nH]c(=O)cc(C(=O)O)c3c2)cc1 | 2.4 | -0.7 | 0.0 | 84.8
O=C(NCc1cccc(F)c1)c1cccc2c1C(=O)c1ccc(N3CCCC3)cc1S2(=O)=O | 9.9 | . | 25.2* | 102.9
CCCCN1C(=N)N([C@@H](CCC)CN2CCC[C@H]2CN2C(N)=NC[C@H]2C(C)C)C[C@H]1[C@H](C)CC | . | . | . | 117.8
COc1cccc(C(C(=O)NC2CCCCC2)N(C(=O)c2csnn2)C2CC2)c1 (stereo unspecified) | 1.4 | -0.2 | 12.9* | 88.2
O=P(O)(O)CP(=O)(O)O | . | 1.1 | 81.2* | 102.8
COC(=O)c1ccc(NC(=O)CCc2nnc3ccc(N4CCC5(CC4)OCCO5)nn23)cc1 | -0.8 | 0.1 | 0.7 | 103.0
CC(C)CC(C(=O)OCC(=O)Nc1cccc(Cl)c1)N1C(=O)C2CC=CCC2C1=O (stereo unspecified) | -0.6 | -0.7 | -3.9 | 107.5
O=C(Nc1nc(-c2ccccn2)cs1)c1cccc(-n2cnnn2)c1 | -7.8 | 19.6* | -1.1 | 94.7
CC(=O)c1cccc(NC(=O)CSc2ccc(-c3ccccn3)nn2)c1 | -3.5 | 1.6 | 0.4 | 94.1
CC(C)n1cc(CN2CCC(Oc3ccc(C(=O)N4CCCC4)cc3)CC2)cn1 | 3.3 | -0.2 | 48.6* | 89.6
CC1CCCN(S(=O)(=O)c2ccc(C(=O)Nc3nnc(-c4ccco4)o3)cc2)C1 (stereo unspecified) | -2.2 | -0.2 | 4.3 | 81.2
CCCCCCNC(=O)C(C#N)c1nc2ccccc2nc1N1CCCC1 (stereo unspecified) | 0.0 | -0.4 | 154.5* | 110.3
Cc1n[nH]c(=O)c2c(NC(=O)CSc3nn(-c4ccc(F)cc4)c(=S)s3)oc(C)c12 | 44.8* | -0.3 | -1.2 | 103.7
COCCCn1c(Cc2ccccc2)nnc1SCC(=O)N1CCCCC1 | 3.5 | -0.1 | 79.4* | 116.8
Cc1ccc(C)c(N2CCN(C(=O)c3csc(C)c3C)CC2)c1 | 0.2 | -0.1 | 1.5 | 98.6
CN(C)CCC1Sc2ccccc2Oc2ccccc21 (stereo unspecified) | -4.0 | -3.2 | -0.4 | 99.1
COc1ccc([C@@H]2CC(=O)c3c(O)cc(O[C@@H]4OC(CO[C@@H]5OC(C)[C@H](O)[C@@H](O)[C@H]5O)[C@@H](O)[C@H](O)[C@H]4O)cc3O2)cc1O (stereo partly specified) | . | . | . | 70.1
COc1ccc(Cl)cc1C(=O)NNC(=O)c1cccc([N+](=O)[O-])c1 | -3.7 | 0.1 | 156.1* | 96.7
CNC(=O)N(O)C1N(c2ccccc2)C(=S)SC1(C)C (stereo unspecified) | 1.2 | -0.6 | 0.9 | 92.4
O=C(CCC1CCCC1)NNC(=O)c1ccc(F)cc1 | -4.8 | . | 49.6* | 94.2
SMILES | HDAC3 inhib | HIF act | LANA-H2A inh | CR mimetic SO
COc1ccccc1C(CNC(=O)c1ccc(S(=O)(=O)N2CCCCC2)cc1)N(C)C (stereo unspecified) | 3.2 | . | + | 106.8
N#CCCn1cnc2c(=S)nc[nH]c21 | 5.8 | . | 9.9* | 112.1
COc1ccc(/C=C/C(=O)OCC(=O)NCCNC(=O)COC(=O)/C=C/c2ccc(OC)cc2)cc1 | -5.7 | -0.2 | 2.4 | 92.5
COc1cccc(CN2C(=O)CCC2(C)C(=O)NC2CCCC2)c1 (stereo unspecified) | -4.6 | -0.4 | 2.7 | 103.5
COc1ccc(C(=O)N/N=C/c2cc(Br)ccc2O)cc1OC | 6.1 | 39.5* | -0.2 | 98.5
CC(OC(=O)Cn1c(C(F)(F)F)nc2ccccc21)C(=O)N1CCCc2ccccc21 (stereo unspecified) | 2.2 | . | 25.8* | 97.8
Cc1ccc(C(=O)N2C(=O)c3cccc(N)c3C2=O)o1 | 6.7 | 1.3 | 19.6* | 94.0
CC(C)(C)NC(=O)CN(Cc1ccc2c(c1)OCO2)C(=O)CNS(=O)(=O)c1ccc(F)cc1 | 2.1 | 19.2* | -2.2 | 101.4
CCOc1ccc(OCCC(=O)OCC(=O)NC(C)c2ccccc2)cc1 (stereo unspecified) | -1.6 | -0.3 | 1.3 | 87.4
CSc1nnc(-c2ccc([N+](=O)[O-])cc2)o1 | 9.4 | 0.1 | 3.2 | 93.7
CC1c2[nH]c3ccccc3c2C[C@H]2C(=O)N(CCCN(C)C)CC(=O)N12 (stereo partly specified) | -3.7 | -1.8 | -0.9 | 95.8
N#CCCN(CCC#N)C(=O)C1c2ccccc2Oc2ccccc21 | -0.4 | 0.7 | 114.0* | 94.6
CCOC(=O)c1c(NC(=O)COC(=O)c2cnccn2)sc(C)c1C | 4.2 | . | 1.1 | 97.4
CC(=O)Nc1ccc(C(=O)CSc2nccc(=O)[nH]2)cc1 | 61.7* | 0.4 | -1.2 | 99.8
O=C(CN1CCN(c2ccccn2)CC1)Nc1ccc(Oc2ccccc2)cc1 | -2.8 | 0.3 | -4.6 | 81.2
Cc1cccc(NC(=O)CSc2nnc(C3CC3)n2CC2CCCO2)c1C (stereo unspecified) | 0.1 | 0.0 | -8.0 | 107.1
Oc1c(N=NC(=S)Nc2ccccc2F)c2ccccc2n1Cc1ccc(Cl)cc1 | -0.7 | 1.0 | 20.6* | 111.1
CC1(C)Cc2c(C#N)c(SCCC#N)nc(N3CCOCC3)c2CO1 | 2.6 | 35.2* | -2.3 | 95.9
CC1CC1C(=O)OCC(=O)Nc1ccccc1Oc1ccccc1 (stereo unspecified) | -12.9 | -0.2 | 35.0* | 84.1
CN(CCOC(=O)c1cccc(F)c1)Cc1ccccc1 | -3.6 | -0.1 | 11.0* | 82.7
CC(=O)Nc1cccc(NC(=O)CSc2ccc(-c3ccccn3)nn2)c1 | 16.6 | 3.0 | -4.6 | 115.1
CN(CCOC(=O)c1ccccc1)Cc1ccccc1 | -1.4 | -0.7 | 1.2 | 115.0
Cc1ccc(C2=NN(CC(=O)NCCN(CC(C)C)CC(C)C)C(=O)CC2)cc1 | -5.6 | 1.5 | 15.1* | 87.3
Cc1nnc(SCC(=O)c2cc(C)n(-c3ccc4c(c3)OCO4)c2C)s1 | 7.6 | 1.1 | 27.4* | 110.1
CCCOC(=O)NC1C(NC(=O)OCCC)N(C)C(=O)N1C (stereo unspecified) | -2.5 | 153.0* | -1.5 | 111.9
SMILES | HDAC3 inhib | HIF act | LANA-H2A inh | CR mimetic SO
O=c1nc(SCc2cccc(C(F)(F)F)c2)nc2ccccn12 | 2.3 | 0.1 | 16.9* | 113.0
COc1ccc(/C=N/NC(=O)c2cc(-c3ccc4c(c3)OCO4)n[nH]2)cc1OC | -1.3 | 1.5 | -5.8 | 98.1
COc1ccccc1NC(=O)COC(=O)/C=C/c1ccc2c(c1)OCO2 | -2.7 | 0.1 | 14.2* | 101.9
COc1ccc(C2c3c(n[nH]c3C)CC(C)(O)C2C(C)=O)cc1OC (stereo unspecified) | -10.6 | -0.3 | 10.1* | 105.9
Cc1ccc(-c2nn(CCC(=O)NN3CCOCC3)c(=O)c3ccccc23)cc1 | 8.8 | -0.8 | 1.6 | 93.8
Clc1ccc(CNCCCSc2ncccn2)cc1 | -0.2 | -2.0 | 2.5 | 95.6
O=C1CCCN1S(=O)(=O)c1ccc(F)cc1 | -1.5 | -0.5 | -1.4 | 95.5
O=C(CNC(=O)c1ccc2c(c1)OCCO2)N/N=C/c1cccc(Br)c1 | 0.8 | 0.2 | 4.7 | 115.5

High-throughput results (PubChem BioAssay)
